Hit rate of the full screen: of about 5,500 compounds, about 2,000 (36%) were called active. Inconclusive results (about 18%) are left out. No stated cut-off is given here; in the data, active means normalized growth mostly below about 0.91 (no sharp cut-off); inconclusive means no clear call, values can overlap the other calls; inactive means mostly above about 0.92. The list shows a part of the results.
Assay: chemical genetic growth profiling, strain panel (AID 1159580);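 further: tested at 20 µM; growth read once vehicle control cultures reached saturation at 30 °C; 1 = growth at the plate median or of vehicle wells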
Conditions: S. cerevisiae deletion strains, growth OD

Measured: normalized growth

COc1ccccc1N1CCN(CCN2C(=O)CC3(CCCC3)CC2=O)CC1
inactive: locus YER002W, strain NOP16, stronger effect = lower value 0.998 | locus YMR263W, strain SAP30, stronger effect = lower value 1 | locus YMR307W, strain GAS1, stronger effect = lower value 0.989 | locus YNL128W, strain TEP1, stronger effect = lower value 0.988 | locus YNL175C, strain NOP13, stronger effect = lower value 0.991 | locus YNL197C, strain WHI3, stronger effect = lower value 0.999 | locus YNL224C, strain SQS1, stronger effect = lower value 1 | locus YOR083W, strain WHI5 (second series), stronger effect = lower value 0.999 | locus YPL055C, strain LGE1, stronger effect = lower value 1 | locus YPL241C, strain CIN2, stronger effect = lower value 1.01
